# Data published in PubChem BioAssay (EPA / NIEHS).
# The source made the active and inactive calls. The calls were made as follows: active = hit-call score of the fitted dose curve at least 0.9, where 1 is the maximum; inactive = score below 0.9.
# Key:
# [1] = read-out: Matrix Metallopeptidase 9 (MMP9), MMP9 (gene 4318); assay: BSK_KF3CT_MMP9: BioMAP Diversity Plus: KF3CT Assay for Matrix Metallopeptidase 9 (MMP9) Biomarker Activity (AID 2283074); conditions: primary human keratinocytes with fibroblasts; actives raise or lower the signal
# Outline: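 Keratinocyte plus foreskin fibroblast human primary skin co-culture was dosed with chemical and MMP-9 was quantified by ELISA 24 h later. Bidirectional curve fitting used DMSO as negative control and activity baseline.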
# [2] = read-out: urokinase plasminogen activator (uPA), PLAU (gene 5328); assay: BSK_KF3CT_uPA: BioMAP Diversity Plus: KF3CT Assay for urokinase plasminogen activator (uPA) Biomarker Activity (AID 2283075); conditions: primary human keratinocytes with fibroblasts; actives raise or lower the signal
# Outline: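 Human keratinocyte plus foreskin fibroblast primary co-culture exposed to chemical for 24 h. uPA levels were quantified by ELISA, and activity was fitted bidirectionally against a DMSO negative-control baseline.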
# [3] = read-out: CD40, CD40 (gene 958); assay: BSK_LPS_CD40: BioMAP Diversity Plus: LPS Assay for CD40 Biomarker Activity (AID 2283076); conditions: primary human HUVEC with PBMC; actives raise or lower the signal
# Outline: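 Using a multiplexed primary human co-culture (umbilical vein endothelium plus PBMC), CD40 was read by ELISA 24 h after dosing, with cytotoxicity tracked by sulforhodamine B staining of parallel cultures and activity fitted bidirectionally versus DMSO.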
# [4] = read-out: E-selectin (Homo sapiens) (UniProt P16581); assay: BSK_LPS_Eselectin: BioMAP Diversity Plus: LPS Assay for Eselectin Biomarker Activity (AID 2283077); conditions: primary human HUVEC with PBMC; actives raise or lower the signal
# Outline: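 Dose chemical onto LPS-driven HUVEC/PBMC co-culture; after 24 h, run ELISA for E-selectin; fit up- and down-going responses relative to DMSO control.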
# [5] = read-out: Interleukin-8 (IL8), CXCL8 (gene 3576); assay: BSK_LPS_IL8: BioMAP Diversity Plus: LPS Assay for Interleukin-8 (IL8) Biomarker Activity (AID 2283078); conditions: primary human HUVEC with PBMC; actives raise or lower the signal
# Outline: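 In this LPS system, chemical-treated human umbilical vein endothelium/PBMC co-cultures were harvested at 24 h for IL-8 ELISA.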
# [6] = BSK_LPS_SRB: Viability Assessment in the BioMAP Diversity Plus: LPS Assay (AID 2283079); conditions: primary human HUVEC with PBMC;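 also: total protein by sulforhodamine B absorbance as a cytotoxicity measure; measured one day after compound addition; fitted in both directions against DMSO so loss or gain of signal counts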
# Outline: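 Cytotoxicity endpoint in human endothelial–PBMC co-culture: 24 h exposure, then SRB (0.1%) staining, 560 nm read.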
# [7] = read-out: Interleukin-1 alpha (IL1a), IL1A (gene 3552); assay: BSK_LPS_IL1a: BioMAP Diversity Plus: LPS Assay for Interleukin-1 alpha (IL1a) Biomarker Activity (AID 2283080); conditions: primary human HUVEC with PBMC; actives raise or lower the signal
# Outline: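 Primary human HUVEC and PBMC co-culture stimulated with LPS is dosed and harvested at 24 h. Both increases and decreases in ELISA-measured IL-1a are scored relative to DMSO.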
# [8] = read-out: Monocyte Chemoattractant Protein-1 (MCP1), CCL2 (gene 6347); assay: BSK_LPS_MCP1: BioMAP Diversity Plus: LPS Assay for Monocyte Chemoattractant Protein-1 (MCP1) Biomarker Activity (AID 2283081); conditions: primary human HUVEC with PBMC; actives raise or lower the signal
# Outline: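 Values derive from bidirectional fitting against DMSO of ELISA-measured MCP-1 in a human primary endothelial and mononuclear cell co-culture, 24 h after chemical addition under LPS activation.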
# [9] = BSK_LPS_PGE2: BioMAP Diversity Plus: LPS Assay for Prostaglandin E2 (PGE2) Biomarker Activity (AID 2283082); conditions: primary human HUVEC with PBMC; actives raise or lower the signal
# Outline: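 Endpoint derived from bidirectional curve fitting versus DMSO of ELISA-measured PGE2 in LPS-stimulated human primary vascular co-culture (HUVEC with PBMC) harvested at 24 h.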
# [10] = read-out: Macrophage colony-stimulating factor (MCSF), CSF1 (gene 1435); assay: BSK_LPS_MCSF: BioMAP Diversity Plus: LPS Assay for Macrophage colony-stimulating factor (MCSF) Biomarker Activity (AID 2283083); conditions: primary human HUVEC with PBMC; actives raise or lower the signal
# Outline: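 Bidirectional fit versus DMSO of ELISA-measured M-CSF in co-cultured human umbilical vein endothelial cells and PBMC, sampled 24 h after dosing.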
# [11] = read-out: Tissue Factor, F3 (gene 2152); assay: BSK_LPS_TissueFactor: BioMAP Diversity Plus: LPS Assay for Tissue Factor Biomarker Activity (AID 2283084); conditions: primary human HUVEC with PBMC; actives raise or lower the signal
# Outline: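 Read-out: CD142 ELISA, 24 h. System: LPS-driven human endothelial/PBMC co-culture. Analysis: up- or down-signal fitted against DMSO.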
# [12] = read-out: Tumor necrosis factor (Homo sapiens) (UniProt P01375); assay: BSK_LPS_TNFa: BioMAP Diversity Plus: LPS Assay for Tumour Necrosis Factor alpha (TNFa) Biomarker Activity (AID 2283085); conditions: primary human HUVEC with PBMC; actives raise or lower the signal
# Outline: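 Primary human vascular co-culture of HUVEC and PBMC; TNFa ELISA 24 h after treatment, analysed as increase or decrease relative to DMSO control.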
# [13] = read-out: Vascular cell adhesion molecule 1 (VCAM1), VCAM1 (gene 7412); assay: BSK_LPS_VCAM1: BioMAP Diversity Plus: LPS Assay for Vascular cell adhesion molecule 1 (VCAM1) Biomarker Activity (AID 2283086); conditions: primary human HUVEC with PBMC; actives raise or lower the signal
# Outline: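 Primary human vascular co-culture (umbilical vein endothelium plus PBMC) stimulated with LPS received chemical; 24 h later VCAM-1 was read by ELISA. Overt cytotoxicity was assessed by sulforhodamine B staining of parallel cultures at the same time point.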
# [14] = read-out: CD40, CD40 (gene 958); assay: BSK_SAg_CD40: BioMAP Diversity Plus: SAg Assay for CD40 Biomarker Activity (AID 2283088); conditions: primary human HUVEC with PBMC; actives raise or lower the signal
# Outline: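 Endpoint derived by fitting increases or decreases versus DMSO controls. CD40 is detected by fluorescence ELISA in a human vascular co-culture of endothelium and PBMC at 24 h.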
# [15] = read-out: CD69, CD69 (gene 969); assay: BSK_SAg_CD69: BioMAP Diversity Plus: SAg Assay for CD69 Biomarker Activity (AID 2283089); conditions: primary human HUVEC with PBMC; actives raise or lower the signal
# Outline: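 ELISA, fluorescence read-out: CD69 on human umbilical vein endothelial cell + PBMC co-culture, 24 h post-dosing. Gain or loss of signal fitted bidirectionally against DMSO baseline.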
# [16] = read-out: Monocyte Chemoattractant Protein-1 (MCP1), CCL2 (gene 6347); assay: BSK_SAg_MCP1: BioMAP Diversity Plus: SAg Assay for Monocyte Chemoattractant Protein-1 (MCP1) Biomarker Activity (AID 2283090); conditions: primary human HUVEC with PBMC; actives raise or lower the signal
# Outline: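 MCP-1 levels in the endothelial–PBMC SAg co-culture were quantified by ELISA at 24 h post-dosing; both increases and decreases versus DMSO scored. Cytotoxicity monitored by SRB total protein in parallel cultures.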
# [17] = read-out: E-selectin (Homo sapiens) (UniProt P16581); assay: BSK_SAg_Eselectin: BioMAP Diversity Plus: SAg Assay for Eselectin Biomarker Activity (AID 2283091); conditions: primary human HUVEC with PBMC; actives raise or lower the signal
# Outline: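 Endpoint values derive from bidirectional fitting relative to DMSO, using ELISA-measured E-selectin in a human vascular co-culture (umbilical vein endothelium plus PBMC) sampled 24 h after dosing.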
# [18] = read-out: Monokine induced gamma interferon (MIG), CXCL9 (gene 4283); assay: BSK_SAg_MIG: BioMAP Diversity Plus: SAg Assay for Monokine induced gamma interferon (MIG) Biomarker Activity (AID 2283092); conditions: primary human HUVEC with PBMC; actives raise or lower the signal
# Outline: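 ELISA readout of MIG/CXCL9; primary human umbilical vein endothelial cells co-cultured with peripheral blood mononuclear cells; 24 h post-dose; gain/loss fit vs DMSO baseline.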
# [19] = read-out: CD38, CD38 (gene 952); assay: BSK_SAg_CD38: BioMAP Diversity Plus: SAg Assay for CD38 Biomarker Activity (AID 2283087); conditions: primary human HUVEC with PBMC; actives raise or lower the signal
# Outline: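 Fluorescence ELISA of cell-surface CD38 served as the read-out, with either increase or decrease fitted against DMSO controls. Cells were a human umbilical vein endothelium plus PBMC co-culture under SEB/TSST-1 stimulation, measured 24 h after dosing.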
# Tumor necrosis factor (Homo sapiens), sequence (P01375 whole entry, looked up): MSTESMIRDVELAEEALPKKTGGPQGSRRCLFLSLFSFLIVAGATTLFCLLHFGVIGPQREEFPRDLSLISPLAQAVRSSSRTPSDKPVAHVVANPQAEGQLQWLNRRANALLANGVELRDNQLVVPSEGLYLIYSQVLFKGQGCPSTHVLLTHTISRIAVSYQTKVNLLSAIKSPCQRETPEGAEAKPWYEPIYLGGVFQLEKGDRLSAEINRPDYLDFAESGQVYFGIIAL
# E-selectin (Homo sapiens), sequence (P16581 whole entry, looked up): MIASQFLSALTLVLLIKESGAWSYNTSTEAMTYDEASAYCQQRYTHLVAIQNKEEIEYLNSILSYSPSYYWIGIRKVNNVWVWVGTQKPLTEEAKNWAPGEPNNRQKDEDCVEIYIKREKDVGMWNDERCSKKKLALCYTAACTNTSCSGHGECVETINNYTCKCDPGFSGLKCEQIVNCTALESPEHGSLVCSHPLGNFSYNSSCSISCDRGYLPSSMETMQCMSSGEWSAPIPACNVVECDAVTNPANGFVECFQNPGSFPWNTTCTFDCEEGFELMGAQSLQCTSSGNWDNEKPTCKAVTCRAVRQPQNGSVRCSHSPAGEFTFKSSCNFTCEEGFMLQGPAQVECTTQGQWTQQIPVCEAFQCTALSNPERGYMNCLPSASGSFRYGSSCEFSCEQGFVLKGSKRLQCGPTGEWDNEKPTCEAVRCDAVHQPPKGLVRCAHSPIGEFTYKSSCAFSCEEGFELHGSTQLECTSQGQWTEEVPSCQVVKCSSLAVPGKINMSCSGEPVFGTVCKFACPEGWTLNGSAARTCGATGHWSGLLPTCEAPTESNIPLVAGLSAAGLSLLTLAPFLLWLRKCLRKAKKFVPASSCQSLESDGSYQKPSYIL
SMILES,outcome [1],outcome [2],outcome [3],outcome [4],outcome [5],outcome [6],outcome [7],outcome [8],outcome [9],outcome [10],outcome [11],outcome [12],outcome [13],outcome [14],outcome [15],outcome [16],outcome [17],outcome [18],AC50 [5],outcome [19]
OCc1ccccc1,inactive,inactive,inactive,inactive,inactive,inactive,inactive,inactive,inactive,inactive,inactive,inactive,inactive,inactive,inactive,inactive,inactive,inactive,,
CCCCC(CC)C(=O)OCCOCCOCCOC(=O)C(CC)CCCC (stereo not given),inactive,inactive,inactive,inactive,,inactive,inactive,inactive,inactive,inactive,inactive,inactive,inactive,inactive,inactive,inactive,inactive,inactive,15.7 µM (active),inactive
NNC(=O)c1ccncc1,inactive,inactive,inactive,inactive,inactive,inactive,inactive,inactive,inactive,inactive,inactive,inactive,inactive,inactive,inactive,inactive,inactive,inactive,,
